Test results: the supplement of paper PMC10849652
The full data set covers some 8,800 targets. This sample favours those with a hit. About 0.5% of all pairs of compound and target were hits. Unmarked numbers belong to inactive results.

Key:
Assay in all cases: log2 fold change, soluble protein after heating vs DMSO (PISA); higher = thermal stabilisation; K562 lysate, 10 uM; active = over 0.2 and 3.5 SD of the protein, either way, in both replicates (recomputed)
[1] = compound: C1=CC=C(C=C1)[C@H](COC2=CC3=C(C=C2)NC(=O)N3)NC(=O)C4=CC=CN(C4=O)CC5=CC(=C(C=C5)F)F
Procedure, shortened: (§1)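 Values give the log-two fold change in thermal stability against solvent controls, from duplicates. Crude K562 extract at 1 mg/mL protein, made by dounce homogenisation in PBS pH 7.4 with 1 mM MgCl2, was treated with 10 μM compound for 30 min. After 3 min heating across 48°C-58°C, aliquots were pooled, adjusted to 0.5% NP-40 at 4°C and centrifuged at 21,000xg for 90 min. The supernatant was measured by TMTpro 16plex LC-MS/MS with channel sums equalised.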

[2] = compound: CC1=C(SC2=C1C(=N[C@H](C3=NN=C(N32)C)CC(=O)N)C4=CC=C(C=C4)Cl)C
Procedure, shortened: as §1

[3] = compound: CC1=C2C(=CC=C1)N=C(N(C2=O)C3=CC=CC=C3C)CN4C=NC5=C(N=CN=C54)N
Procedure, shortened: as §1

[4] = compound: Cc1sc2c(c1C)C(c1ccc(Cl)cc1)=N[C@@H](CC(=O)OC(C)(C)C)c1nnc(C)n1-2
Procedure, shortened: as §1

[5] = compound: c1ccc([C@@H]2C[C@H]2NC2CCNCC2)cc1
Procedure, shortened: as §1

UniProt O60547, sequence (O60547 whole entry, looked up): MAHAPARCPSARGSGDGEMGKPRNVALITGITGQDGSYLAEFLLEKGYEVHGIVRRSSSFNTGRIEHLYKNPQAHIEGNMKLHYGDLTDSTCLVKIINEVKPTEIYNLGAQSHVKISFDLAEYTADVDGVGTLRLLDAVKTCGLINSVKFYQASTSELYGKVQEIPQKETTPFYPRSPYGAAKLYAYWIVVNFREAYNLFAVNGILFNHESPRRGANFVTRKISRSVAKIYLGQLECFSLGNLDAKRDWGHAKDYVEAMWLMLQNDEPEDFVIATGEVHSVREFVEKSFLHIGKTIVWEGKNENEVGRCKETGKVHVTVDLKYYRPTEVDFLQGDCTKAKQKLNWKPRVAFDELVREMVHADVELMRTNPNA
UniProt Q9NVH2, sequence (Q9NVH2 whole entry, looked up): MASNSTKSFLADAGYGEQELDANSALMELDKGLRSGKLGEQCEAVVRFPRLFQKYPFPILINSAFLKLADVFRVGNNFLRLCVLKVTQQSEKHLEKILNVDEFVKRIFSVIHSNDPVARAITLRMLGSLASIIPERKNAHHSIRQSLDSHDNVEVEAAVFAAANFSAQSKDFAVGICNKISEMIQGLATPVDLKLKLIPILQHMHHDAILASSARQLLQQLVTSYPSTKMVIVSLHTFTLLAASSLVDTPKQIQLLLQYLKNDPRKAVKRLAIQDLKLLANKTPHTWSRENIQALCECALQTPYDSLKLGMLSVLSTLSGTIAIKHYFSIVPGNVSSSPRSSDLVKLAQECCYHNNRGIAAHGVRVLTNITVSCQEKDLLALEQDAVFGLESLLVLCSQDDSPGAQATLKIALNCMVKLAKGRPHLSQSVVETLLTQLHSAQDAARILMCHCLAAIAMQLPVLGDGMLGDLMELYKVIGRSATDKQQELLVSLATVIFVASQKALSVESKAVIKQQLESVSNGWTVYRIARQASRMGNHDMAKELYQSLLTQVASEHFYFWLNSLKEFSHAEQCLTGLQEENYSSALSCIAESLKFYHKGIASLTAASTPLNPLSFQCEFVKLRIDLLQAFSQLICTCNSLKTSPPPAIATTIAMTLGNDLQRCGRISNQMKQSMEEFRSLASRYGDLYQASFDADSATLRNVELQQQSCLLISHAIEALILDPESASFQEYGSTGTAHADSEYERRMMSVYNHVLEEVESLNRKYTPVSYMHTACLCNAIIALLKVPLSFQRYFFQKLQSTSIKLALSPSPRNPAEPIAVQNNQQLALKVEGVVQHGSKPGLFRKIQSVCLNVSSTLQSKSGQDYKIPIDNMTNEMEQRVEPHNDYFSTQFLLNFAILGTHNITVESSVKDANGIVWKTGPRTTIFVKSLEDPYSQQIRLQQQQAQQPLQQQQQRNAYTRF
UniProt Q75QN2, sequence (Q75QN2 whole entry, looked up): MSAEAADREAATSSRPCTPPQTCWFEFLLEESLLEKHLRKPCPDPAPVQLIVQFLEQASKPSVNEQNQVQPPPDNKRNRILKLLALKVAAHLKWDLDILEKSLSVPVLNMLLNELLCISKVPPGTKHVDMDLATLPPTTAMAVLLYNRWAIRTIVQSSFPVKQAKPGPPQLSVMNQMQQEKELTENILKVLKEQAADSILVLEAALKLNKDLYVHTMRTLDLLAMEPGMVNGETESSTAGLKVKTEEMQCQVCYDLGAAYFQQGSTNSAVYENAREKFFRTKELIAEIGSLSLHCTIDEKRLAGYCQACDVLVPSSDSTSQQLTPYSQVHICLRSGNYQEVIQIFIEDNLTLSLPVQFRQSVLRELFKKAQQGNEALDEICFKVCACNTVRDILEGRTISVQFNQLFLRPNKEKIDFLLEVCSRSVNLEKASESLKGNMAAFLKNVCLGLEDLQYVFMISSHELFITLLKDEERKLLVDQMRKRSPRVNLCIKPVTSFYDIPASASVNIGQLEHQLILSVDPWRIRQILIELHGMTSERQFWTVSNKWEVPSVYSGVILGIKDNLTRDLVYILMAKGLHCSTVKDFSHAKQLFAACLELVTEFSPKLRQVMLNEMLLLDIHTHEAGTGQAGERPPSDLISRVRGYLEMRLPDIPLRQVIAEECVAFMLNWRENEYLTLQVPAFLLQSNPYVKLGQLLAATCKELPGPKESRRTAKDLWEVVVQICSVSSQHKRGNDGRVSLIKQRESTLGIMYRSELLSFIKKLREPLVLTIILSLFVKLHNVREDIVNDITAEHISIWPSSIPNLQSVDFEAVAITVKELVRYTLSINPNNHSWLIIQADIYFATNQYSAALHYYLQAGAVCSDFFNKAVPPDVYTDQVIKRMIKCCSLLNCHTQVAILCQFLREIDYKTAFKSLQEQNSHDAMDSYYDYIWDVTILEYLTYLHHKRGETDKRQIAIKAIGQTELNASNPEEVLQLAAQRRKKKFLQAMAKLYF
UniProt Q68E01, sequence (Q68E01 whole entry, looked up): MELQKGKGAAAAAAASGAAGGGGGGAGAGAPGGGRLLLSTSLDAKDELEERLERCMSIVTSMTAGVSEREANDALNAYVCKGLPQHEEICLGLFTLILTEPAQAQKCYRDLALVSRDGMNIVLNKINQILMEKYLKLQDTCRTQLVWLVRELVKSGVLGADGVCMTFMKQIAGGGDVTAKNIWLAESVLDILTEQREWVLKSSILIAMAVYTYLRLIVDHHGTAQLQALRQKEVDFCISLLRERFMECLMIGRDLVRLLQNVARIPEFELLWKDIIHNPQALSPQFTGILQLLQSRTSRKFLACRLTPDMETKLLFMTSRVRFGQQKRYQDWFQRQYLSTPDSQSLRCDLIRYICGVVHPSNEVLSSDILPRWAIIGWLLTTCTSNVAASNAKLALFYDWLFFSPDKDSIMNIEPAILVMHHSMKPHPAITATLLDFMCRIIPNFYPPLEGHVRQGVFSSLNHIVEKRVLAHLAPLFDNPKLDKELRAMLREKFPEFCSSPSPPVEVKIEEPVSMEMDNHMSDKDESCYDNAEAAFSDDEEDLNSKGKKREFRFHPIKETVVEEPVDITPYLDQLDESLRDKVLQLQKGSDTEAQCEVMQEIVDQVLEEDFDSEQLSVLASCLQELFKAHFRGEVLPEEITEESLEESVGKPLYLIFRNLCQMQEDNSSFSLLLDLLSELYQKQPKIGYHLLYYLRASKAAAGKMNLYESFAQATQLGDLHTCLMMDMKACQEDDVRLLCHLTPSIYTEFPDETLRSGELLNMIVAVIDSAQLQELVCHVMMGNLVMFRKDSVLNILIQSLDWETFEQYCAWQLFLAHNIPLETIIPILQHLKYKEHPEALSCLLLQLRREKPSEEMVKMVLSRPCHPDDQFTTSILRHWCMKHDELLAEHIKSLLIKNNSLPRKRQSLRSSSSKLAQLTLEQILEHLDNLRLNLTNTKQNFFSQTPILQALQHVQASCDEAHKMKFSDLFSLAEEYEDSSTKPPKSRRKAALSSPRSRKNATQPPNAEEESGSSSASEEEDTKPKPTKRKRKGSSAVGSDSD
UniProt Q8NEC7, sequence (Q8NEC7 whole entry, looked up): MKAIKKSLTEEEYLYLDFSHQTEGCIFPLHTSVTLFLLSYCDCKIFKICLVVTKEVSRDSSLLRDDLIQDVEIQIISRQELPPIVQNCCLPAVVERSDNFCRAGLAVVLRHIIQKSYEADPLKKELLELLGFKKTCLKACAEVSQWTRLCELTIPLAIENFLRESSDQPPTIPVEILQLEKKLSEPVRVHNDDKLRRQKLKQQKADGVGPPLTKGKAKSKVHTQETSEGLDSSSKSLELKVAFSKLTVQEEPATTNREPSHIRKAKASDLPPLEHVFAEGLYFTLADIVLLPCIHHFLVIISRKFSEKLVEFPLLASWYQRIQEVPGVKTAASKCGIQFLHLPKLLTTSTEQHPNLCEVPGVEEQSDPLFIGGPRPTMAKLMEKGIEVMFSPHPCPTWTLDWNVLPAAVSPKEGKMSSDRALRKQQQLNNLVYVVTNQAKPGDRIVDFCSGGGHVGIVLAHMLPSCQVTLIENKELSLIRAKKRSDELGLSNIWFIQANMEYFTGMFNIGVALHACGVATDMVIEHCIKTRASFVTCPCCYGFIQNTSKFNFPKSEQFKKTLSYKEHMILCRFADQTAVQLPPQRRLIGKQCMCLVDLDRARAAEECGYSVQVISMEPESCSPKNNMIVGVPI
UniProt P28161, sequence (P28161 whole entry, looked up): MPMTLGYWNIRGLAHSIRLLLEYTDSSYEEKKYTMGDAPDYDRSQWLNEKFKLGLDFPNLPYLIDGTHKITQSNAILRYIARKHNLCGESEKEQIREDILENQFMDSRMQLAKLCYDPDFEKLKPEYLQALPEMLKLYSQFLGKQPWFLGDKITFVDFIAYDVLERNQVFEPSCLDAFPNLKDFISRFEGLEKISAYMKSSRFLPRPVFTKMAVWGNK
UniProt P49840, sequence (P49840 whole entry, looked up): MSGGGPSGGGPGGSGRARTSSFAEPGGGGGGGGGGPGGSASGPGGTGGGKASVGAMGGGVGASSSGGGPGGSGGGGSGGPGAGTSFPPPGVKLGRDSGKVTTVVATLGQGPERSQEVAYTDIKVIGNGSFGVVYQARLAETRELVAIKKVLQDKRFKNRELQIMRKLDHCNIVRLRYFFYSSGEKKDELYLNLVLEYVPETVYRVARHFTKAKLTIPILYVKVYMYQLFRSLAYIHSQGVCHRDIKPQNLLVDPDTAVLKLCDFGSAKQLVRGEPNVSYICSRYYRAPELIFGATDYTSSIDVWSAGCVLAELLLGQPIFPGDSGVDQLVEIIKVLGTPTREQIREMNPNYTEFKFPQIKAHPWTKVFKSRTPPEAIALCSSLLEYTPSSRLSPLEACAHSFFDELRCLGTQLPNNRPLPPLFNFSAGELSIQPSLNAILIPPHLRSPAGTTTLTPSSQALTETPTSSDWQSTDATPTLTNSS
UniProt Q9ULR0, sequence (Q9ULR0 whole entry, looked up): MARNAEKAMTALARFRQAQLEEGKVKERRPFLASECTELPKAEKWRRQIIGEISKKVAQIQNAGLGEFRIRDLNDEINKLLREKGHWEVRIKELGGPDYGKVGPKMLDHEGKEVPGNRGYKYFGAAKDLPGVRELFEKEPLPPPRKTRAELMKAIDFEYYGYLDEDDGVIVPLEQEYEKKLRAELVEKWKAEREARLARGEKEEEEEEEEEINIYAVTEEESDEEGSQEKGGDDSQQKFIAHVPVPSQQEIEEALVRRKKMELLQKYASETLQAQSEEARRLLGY

Target	log2 fold change [1]	log2 fold change [2]	log2 fold change [3]	log2 fold change [4]	log2 fold change [5]
HNRNPD isoform 3 (UniProt Q14103)	-0.087	-0.145	0	-0.096	-0.003
HDAC2 (UniProt Q92769)	0.004	0.002	-0.017	0.02	-0.004
IMMT (UniProt Q16891)	-0.089	0.016	0.017	0.022	0.038
KCTD20 (UniProt Q7Z5Y7)	-0.031	-0.011	0.097	-0.009	0.078
GSTM2 (UniProt P28161)	-0.007	0.03	-0.048	-0.037	0.051
GLUL (UniProt P15104)	-0.011	-0.063	-0.085	0.031	0.053
GSTCD (UniProt Q8NEC7)	-0.048	-0.048	-0.076	-0.055	0.007
HAUS7 isoform 2 (UniProt Q99871)	0.163	0.036	0.019	0.069	0.032
KHDRBS1 (UniProt Q07666)	-0.04	0.027	0	0.058	0.045
HMGA1 (UniProt P17096)	0.009	0.024	0.011	-0.031	-0.135
KHK isoform 2 (UniProt P50053)	-0.01	0.034	-0.003	-0.137	0.142
ILK (UniProt Q13418)	-0.009	-0.019	0.004	0.027	-0.002
IMPDH1 isoform 6 (UniProt P20839)	-0.008	0.025	-0.009	0.053	-0.051
GSK3A (UniProt P49840)	-0.041	0.03	-0.059	0.036	-0.044
INTS7 (UniProt Q9NVH2)	-0.06	0.007	0.016	0.009	-0.001
GLYR1 (UniProt Q49A26)	-0.179	0.066	-0.128	0.142	0.043
HACE1 (UniProt Q8IYU2)	-0.03	0.08	0.07	-0.115	-0.377
KEAP1 (UniProt Q14145)	0.029	0.016	0.014	-0.018	-0.02
INTS8 (UniProt Q75QN2)	0.021	-0.085	-0.002	0.023	0.081
HDAC3 (UniProt O15379)	-0.035	0.009	0.006	0.044	0.014
INTS1 (UniProt Q8N201)	-0.017	0.065	-0.045	0.019	0.004
GPX4 (UniProt P36969)	0.018	-0.01	0.036	-0.03	0.048
HAUS4 (UniProt Q9H6D7)	-0.009	-0.043	0.019	0.019	0.02
ISY1 isoform 1 (UniProt Q9ULR0)	0.016	0	0.001	-0.12	-0.004
GPR108 (UniProt Q9NPR9)	0.059	-0.053	0.005	-0.066	0.014
INTS3 (UniProt Q68E01)	0.017	0.063	-0.043	-0.06	0.074
INPPL1 (UniProt O15357)	0.014	0.029	-0.021	0.012	0.021

Target	log2 fold change [1]	log2 fold change [2]	log2 fold change [3]	log2 fold change [4]	log2 fold change [5]
INF2 (UniProt Q27J81)	0.016	0.017	0.015	-0.014	-0.06
GOLPH3 (UniProt Q9H4A6)	-0.067	0.018	0.022	-0.089	0.008
GRK2 (UniProt P25098)	-0.05	0.009	0.03	0.007	-0.008
GSTP1 (UniProt P09211)	-0.018	0.004	-0.003	-0.017	0.035
GOLGA1 (UniProt Q92805)	-0.042	0.045	0.026	-0.057	0.009
GMDS (UniProt O60547)	-0.003	-0.014	0.042	0.033	0.005
KBTBD4 isoform 2 (UniProt Q9NVX7)	-0.014	-0.003	-0.106	-0.025	0.016
HMGCL (UniProt P35914)	0.057	-0.017	0.058	0.046	0.006
HIST2H2BC (UniProt Q6DN03)	-0.03	0.065	0.014	0.003	0.165
ITPKA (UniProt P23677)	-0.022	0.006	-0.017	-0.012	-0.013
HK1 isoform 2 (UniProt P19367)	-0.017	0.017	-0.002	0.016	0.016
IMMT (UniProt C9J406)	-0.055	0.041	0.049	0.077	-0.056
GSTM4 (UniProt Q03013)	-0.04	-0.053	0.03	0.09	-0.016
IRF2BP1 (UniProt Q8IU81)	-0.048	-0.013	-0.043	0.017	-0.045
GLUD2 (UniProt P49448)	-0.001	0.031	0.265	0.019	0.022
IGF2BP2 (UniProt Q9Y6M1)	-0.041	-0.004	0.012	0.022	0.008
HADH isoform 2 (UniProt Q16836)	0.012	0.004	-0.047	0.013	0.086
KDM5B isoform 2 (UniProt Q9UGL1)	-0.07	0.117	0.018	0.07	-0.229
ICAM2 (UniProt P13598)	0.03	-0.025	-0.006	-0.022	0.084
GNB1 (UniProt P62873)	0.042	-0.051	-0.038	0.069	-0.329
HSPA8 (UniProt E9PK54)	0.065	-0.031	-0.031	-0.046	-0.125
INTS14 (UniProt Q96SY0)	0.067	0.034	-0.038	0.007	0.009
HSPA14 (UniProt Q0VDF9)	0	0.011	-0.004	0.025	0.017
H4C1 (UniProt P62805)	-0.063	0.037	-0.031	0.664 (active)	0.125
HK2 (UniProt P52789)	-0.021	-0.016	0.043	0.019	0.063
IRF2BPL (UniProt Q9H1B7)	0.055	-0.057	0	0.047	-0.134
